Screening results from PubChem.
Hits are enriched below; roughly 0.83% of the tested compounds scored in any of these assays.
Menin MLL FP TR: qHTS Assay for Inhibitors Targeting the Menin-MLL Interaction in MLL Related Leukemias: Competition With Texas Red Labeled MLL-derived Mutant Peptide. hit rate 0.23% among 270,000. Menin + Texas Red MLL mutant peptide, fluorescence polarization. AID 1768, 2009. O00255. Potency, µM (titrated, usually from 61.6 µM), inactives show at the top dose FP activity change, negative = inhibition, actives largely listed as inhibitors; active means well fitted inhibition curve with a large enough effect in the polarisation, with a control signal flat, not every such curve was filed as active; inconclusive means small, poorly fitted or top-dose-only effect, or effect the other way, or a change in a side signal; inactive means no such curve, though single readings can be large or run the other way; the % refers to the polarisation; further: potency means the concentration at half of the fitted maximal effect; % of control where 0% means no effect
GLS inh: qHTS for Inhibitors of Glutaminase (GLS). Glutaminase kidney isoform, mitochondrial (Homo sapiens), O94925. GLS enzymatic activity, qHTS titration. Potency, µM (series often up to 45.5 µM), without a hit: at the highest dose activity change, negative = inhibition, usual class: inhibitors. hit rate 0.21% among 410,000. AID 624170, 2012; active means well fitted inhibition curve with a large enough effect; inconclusive means small, poorly fitted or top-dose-only effect, or another doubt; inactive means no such curve, though single readings can be large or run the other way; further: potency means the concentration at half of the fitted maximal effect; on the % scale 0 is the no-effect control and ±100 the full control effect
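hKGA in 45 mM KH2PO4 (pH 8.2), 0.02% Tween-20 with compound, then 1mM L-Glutamine (stock as added) plus glutamate oxidase/HRP/Amplex red coupling mix. Fluorescence read initially and after 30 min at RT; signal change reflects glutamate formation.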
CtBP-E1A inh: qHTS Assay for Inhibitors of the CtBP/E1A Interaction | CtBP / adenovirus E1A interaction (AlphaScreen) | AlphaScreen GST-E1A/His-CtBP binding, 1536-well; active compounds read low | AID 651724, 2012 | hit rate 0.49% among 340,000 | activity change, % (test concentration not listed); further: on the % scale 0 is the no-effect control and ±100 the full control effect
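AlphaScreen with 125 nM GST-E1A and 125 nM His-CtBP (5X stocks) in Tris pH 8.0, 300 mM NaCl, BSA, Tween 20, TCEP. Compounds preincubated 2 h at 37 deg C, then glutathione donor/nickel acceptor beads added for 1 h at 37 deg C in dark.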
Menin MLL FP FL: qHTS Assay for Inhibitors Targeting the Menin-MLL Interaction in MLL Related Leukemias: Competition With Fluorescein Labeled MLL-derived Peptide; Fluorescence polarization, fluorescein-MLL peptide displacement from menin; FP activity change, % at 61.4 µM; 290,000 tested, under 10 active; active means well fitted curve in the direction sought with a large enough effect in the polarisation, not every such curve was filed as active; inconclusive means small, poorly fitted or top-dose-only effect, or effect the other way, or a change in a side signal; inactive means no such curve, though single readings can be large or run the other way; the % refers to the polarisation; further: % of control where 0% means no effect
Six1-Eya2 blk: qHTS Assay for Inhibitors of the Six1/Eya2 Interaction. Homeobox protein SIX1 (Homo sapiens) + Protein phosphatase EYA2 (Homo sapiens), …. AlphaScreen GST-Six1/His-Eya2 binding, biochemical; active compounds read low. activity change, % (concentration not given with the values). hit rate 0.56% among 360,000. AID 651725, 2012; further: on the % scale 0 is the no-effect control and ±100 the full control effect
Target sequence (O00167 whole entry, looked up): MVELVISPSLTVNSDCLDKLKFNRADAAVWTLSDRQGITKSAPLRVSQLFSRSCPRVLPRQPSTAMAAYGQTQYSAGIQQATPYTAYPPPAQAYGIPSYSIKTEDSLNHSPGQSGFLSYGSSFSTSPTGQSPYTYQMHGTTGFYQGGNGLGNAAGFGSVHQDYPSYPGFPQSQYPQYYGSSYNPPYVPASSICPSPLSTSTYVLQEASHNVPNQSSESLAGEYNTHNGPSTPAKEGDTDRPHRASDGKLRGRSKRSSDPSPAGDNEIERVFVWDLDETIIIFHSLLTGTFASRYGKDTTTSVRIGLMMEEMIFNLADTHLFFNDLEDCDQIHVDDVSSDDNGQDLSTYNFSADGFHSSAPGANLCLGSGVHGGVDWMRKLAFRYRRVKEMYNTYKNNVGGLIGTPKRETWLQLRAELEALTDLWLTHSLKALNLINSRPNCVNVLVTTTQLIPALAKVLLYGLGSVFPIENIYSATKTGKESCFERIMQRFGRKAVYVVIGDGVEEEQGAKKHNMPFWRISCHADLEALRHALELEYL
Target sequence (Q15475 whole entry, looked up): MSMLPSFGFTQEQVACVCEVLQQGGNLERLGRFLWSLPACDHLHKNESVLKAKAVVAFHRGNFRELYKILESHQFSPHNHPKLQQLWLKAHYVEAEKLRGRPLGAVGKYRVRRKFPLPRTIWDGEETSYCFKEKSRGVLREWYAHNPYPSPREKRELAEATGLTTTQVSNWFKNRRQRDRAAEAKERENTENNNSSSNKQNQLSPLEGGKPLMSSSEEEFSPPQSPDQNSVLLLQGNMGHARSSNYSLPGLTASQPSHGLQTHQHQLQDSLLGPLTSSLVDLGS
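Compounds are tested against tagged Six1 and Eya2 proteins bridged by glutathione donor and nickel acceptor beads; after a one-hour incubation at 37 °C without light, AlphaScreen emission is recorded.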
CXXC DNA block: qHTS Fluorescence Polarization Assay for Inhibitors of MLL CXXC domain - DNA interaction; Histone-lysine N-methyltransferase 2A (Homo sapiens), Q03164; MLL-CXXC / FITC-HOXA9 DNA fluorescence polarization; Potency, µM (highest dose often 115 µM), without a hit: top-dose activity change, negative = inhibition, most hits filed as inhibitors; hit rate 0.037% among 290,000; active means well fitted inhibition curve with a large enough effect in the polarisation, with a control signal flat, not every such curve was filed as active; inconclusive means small, poorly fitted or top-dose-only effect, or effect the other way, or a change in a side signal; inactive means no such curve, though single readings can be large or run the other way; the % refers to the polarisation; further: potency means the concentration at half of the fitted maximal effect
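Fluorescence polarization: 7 uM MLL-CXXC (stock) preincubated 5 min with compounds, then 50 nM fluorescein-HOX-A9 DNA (stock) added; 30 min ambient. Buffer 50 mM Tris-HCl pH 7.5, 50 mM NaCl, 1 mM DTT, 0.05% BSA.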
* marks the source's active call; other numbers are inactive results; [ ] = remark or other dose. Unless noted, no stated cut-off is given here; in the data, active means activity change below about -65%; inconclusive means mostly about -30% to -63%; inactive means weaker than that.

For Cc1onc(-c2c(Cl)cccc2Cl)c1C(=O)NC1C(=O)N2C1SC(C)(C)C2C(=O)O (centres undefined) the results were Menin MLL FP TR 9%, GLS inh 13µM*, CtBP-E1A inh -1, Menin MLL FP FL -2, Six1-Eya2 blk 5 and CXXC DNA block 0%.
Screening COCCNc1nc(=S)[nH]c2cc(OC)c(OC)cc12 returned Menin MLL FP TR 1%, GLS inh -18%, CtBP-E1A inh -87*, Menin MLL FP FL 1, Six1-Eya2 blk -80* and CXXC DNA block -4%.
For Cc1ccn2c(NC3CCCC3)c(-c3ccccn3)nc2c1 the results were Menin MLL FP TR -23%, GLS inh inconclusive, CtBP-E1A inh -80*, Menin MLL FP FL 0, Six1-Eya2 blk -66* and CXXC DNA block 16%.
For COC(=O)C1=C(O)C2(C(=O)O)CC(C(=O)OC)=C(O)C(C(=O)O)(C1)C2 the results were GLS inh 11µM*, CtBP-E1A inh 3, Menin MLL FP FL 0, Six1-Eya2 blk 9 and CXXC DNA block -2%.
Screening Cc1ncc(N=Nc2ccccc2Cl)c(-c2ccccc2)n1 returned Menin MLL FP TR 6%, GLS inh -2%, CtBP-E1A inh -66*, Menin MLL FP FL 6, Six1-Eya2 blk -69* and CXXC DNA block -5%.
Screening Cc1cc(C(=O)Nc2ccc(Cl)cc2)c(C)n1-c1ccccc1 returned GLS inh -2%, CtBP-E1A inh -1, Menin MLL FP FL 0, Six1-Eya2 blk -14 and CXXC DNA block 0%.
Screening CC1CCN(C(=O)COC(=O)c2cc(Cl)c3c(c2)OCO3)CC1 returned GLS inh -1%, CtBP-E1A inh 6 and Six1-Eya2 blk 1.
Screening NC(=Nc1ccc(N)cc1)C(N)=Nc1ccc(N)cc1 returned Menin MLL FP TR 11%, GLS inh 7%, CtBP-E1A inh inconclusive, Menin MLL FP FL -3, Six1-Eya2 blk -65* and CXXC DNA block 7%.
`COc1cc2nc(=S)n(CCCN3CCOCC3)c(N)c2cc1OC` gave Menin MLL FP TR -7%, GLS inh inconclusive, CtBP-E1A inh -88*, Menin MLL FP FL 1, Six1-Eya2 blk -85* and CXXC DNA block -4%.
For O=C(Cn1sc2ccccc2c1=O)Nc1ccc(Cl)cc1 the results were GLS inh 7.1µM*, CtBP-E1A inh -6 and Six1-Eya2 blk -8.
For Cc1cccc(CNc2cc(-c3ccoc3)ncn2)c1 the results were Menin MLL FP TR 0% and Menin MLL FP FL inconclusive.
Cc1cc(C)cc(-n2nnnc2SCC(=O)Nc2nc(-c3ccc(F)cc3)cs2)c1 was read as Menin MLL FP TR 35µM*, GLS inh 8%, CtBP-E1A inh 3, Menin MLL FP FL -1, Six1-Eya2 blk 5 and CXXC DNA block 23%.
Screening CC1=C(C(=O)O)N2C(=O)[C@@H](NC(=O)[C@H](N)C3=CCC=CC3)[C@H]2SC1 returned GLS inh 2%.
COc1cc(SC#N)ccc1N=Cc1c(C)[nH]n(-c2ccc(Cl)cc2)c1=O was read as Menin MLL FP TR inconclusive, GLS inh -1%, CtBP-E1A inh -6, Menin MLL FP FL 17, Six1-Eya2 blk -15 and CXXC DNA block 28%.
Screening CCOCCCNc1nc(=S)[nH]c2cc(OC)c(OC)cc12 returned Menin MLL FP TR -2%, GLS inh -27%, CtBP-E1A inh -92*, Menin MLL FP FL 1, Six1-Eya2 blk -83* and CXXC DNA block -8%.
`COc1cc(OC)c2cc(-c3ccncc3)cnc2c1` gave Menin MLL FP TR -17%[24.8 µM] and Menin MLL FP FL inconclusive.
Screening CCC(=O)c1ccc(OC(=O)c2cccs2)cc1 returned GLS inh 0%, CtBP-E1A inh -6 and Six1-Eya2 blk inconclusive.
Screening CCc1ccc(NCc2cc3cc4c(cc3n(CC(=O)Nc3cccc(OC)c3)c2=O)OCO4)cc1 returned GLS inh 10µM*.
Screening CCN(C(=O)C(C)N1C(=O)/C(=C/c2ccco2)SC1=S)C1CCS(=O)(=O)C1 (centres undefined) returned Menin MLL FP TR inconclusive, GLS inh inconclusive, CtBP-E1A inh 131, Menin MLL FP FL inconclusive, Six1-Eya2 blk -21 and CXXC DNA block 12%.
Cc1cccc(NC(=S)Nc2cccc(C)n2)n1 was read as Menin MLL FP TR inconclusive, GLS inh -6%, CtBP-E1A inh -6, Menin MLL FP FL -5, Six1-Eya2 blk -10 and CXXC DNA block -15%.
`CC(C)C(O)(C(=O)NNc1ccccc1)C(C)C` gave GLS inh 13µM*, CtBP-E1A inh -1, Menin MLL FP FL -1, Six1-Eya2 blk -1 and CXXC DNA block 7%.
`COc1ccccc1C(CCNCc1ccccc1)c1ccc(OC(C)C)cc1` (centres undefined) gave Menin MLL FP TR inconclusive, GLS inh 4%, CtBP-E1A inh -17, Menin MLL FP FL -7, Six1-Eya2 blk -6 and CXXC DNA block inconclusive.
S=C(NCCN1CCOCC1)N/N=C/c1ccccc1 was read as Menin MLL FP TR -9%, GLS inh 23%, CtBP-E1A inh 3, Menin MLL FP FL -2, Six1-Eya2 blk 10 and CXXC DNA block 2%.
O=C(CN1C(=O)C2(SCC(=O)N2c2ccc(Cl)cc2)c2ccccc21)NCCc1ccccc1 (centres undefined) was read as GLS inh 1%.
`C[C@H]1C[C@@H]2[C@H]([C@@H](O)C[C@@]3(C)[C@H]2CC[C@]3(O)C(=O)COC(=O)CCC(=O)O)[C@@]2(C)C=CC(=O)C=C12` gave GLS inh -1%.
Screening Cc1cc(C)nc(SCc2ccc(C(=O)N/N=C/c3cccc(O)c3O)cc2)n1 returned Menin MLL FP TR inconclusive, GLS inh -20%, CtBP-E1A inh -96*, Menin MLL FP FL 18, Six1-Eya2 blk -95* and CXXC DNA block 15%.
Screening Cc1cccc(C)c1NC(=O)CN returned GLS inh inconclusive, CtBP-E1A inh 7, Menin MLL FP FL 0, Six1-Eya2 blk -3 and CXXC DNA block -24%.
For O=C(NC(=S)NNC(=O)c1cnccn1)c1ccc(F)cc1 the results were Menin MLL FP TR 0%, GLS inh 20%, Menin MLL FP FL -6, Six1-Eya2 blk -92* and CXXC DNA block 4%.
For O=C(Cc1ccc(Cl)cc1)Oc1cccc2cccnc12 the results were Menin MLL FP TR 0%, GLS inh -1%, CtBP-E1A inh -83*, Menin MLL FP FL 3, Six1-Eya2 blk -91* and CXXC DNA block 5%.
